Hits are enriched below; roughly 7.3% of the tested compounds scored in any of these assays.
ELG1 genotoxic – qHTS screen for small molecules that induce genotoxicity in human embryonic kidney (HEK293T) cells expressing luciferase-tagged ELG1; HEK293T ELG1-luciferase reporter, luminescence, 16 h; Potency, µM (highest dose often 46 µM), for inactives: at the top dose activity change, positive = activation, usual class: activators; 330,000 tested, 1.3% active; also: % of control where 0% means no effect; nearly all actives have a fitted effect of over 60% in size
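Quantitative HTS format in 1536-well plates. HEK293T ELG1-luciferase reporter cells receive test compound and are incubated 16 hr at 37 °C, 5% CO2; ONE-Glo added, 30 min room temperature, then luminescence read.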
Rab9 promoter act – qHTS Assay for Rab9 Promoter Activators; Huh7 Rab9 promoter-luciferase reporter, luminescence, 24 h; Potency, µM (series often up to 9.22 µM), for inactives: top-dose activation, negative = inhibition, most hits filed as activators; 320,000 tested, 2.8% active; AID 485297, 2010; also: % of control where 0% means no effect; nearly all actives have a fitted effect of over 60% in size
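Cell-based reporter: Huh7 stable for Rab9 promoter-driven luciferase, plated in reduced-serum medium with 10% FBS at 1500 cells/well, compound-treated 24 h at 37 °C, luminescence read after 10 min reagent.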
FLuc counter – qHTS profiling assay for firefly luciferase inhibitor/activator using purifed enzyme and Km concentrations of substrates (counterscreen for miR-21 project) | Luciferin 4-monooxygenase (Photinus pyralis), P08659 | purified FLuc, Km substrates, luminescence inhibition | Potency, µM (doses to about 57.5 µM), inactives show at the highest dose activity change, negative = inhibition, usual class: inhibitors | 360,000 tested, 6.9% active;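 also: plate controls were vehicle for no effect and reference inhibitor for full effect; nearly all actives have a fitted effect of over 55% in size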
Target sequence (P08659 whole entry, looked up): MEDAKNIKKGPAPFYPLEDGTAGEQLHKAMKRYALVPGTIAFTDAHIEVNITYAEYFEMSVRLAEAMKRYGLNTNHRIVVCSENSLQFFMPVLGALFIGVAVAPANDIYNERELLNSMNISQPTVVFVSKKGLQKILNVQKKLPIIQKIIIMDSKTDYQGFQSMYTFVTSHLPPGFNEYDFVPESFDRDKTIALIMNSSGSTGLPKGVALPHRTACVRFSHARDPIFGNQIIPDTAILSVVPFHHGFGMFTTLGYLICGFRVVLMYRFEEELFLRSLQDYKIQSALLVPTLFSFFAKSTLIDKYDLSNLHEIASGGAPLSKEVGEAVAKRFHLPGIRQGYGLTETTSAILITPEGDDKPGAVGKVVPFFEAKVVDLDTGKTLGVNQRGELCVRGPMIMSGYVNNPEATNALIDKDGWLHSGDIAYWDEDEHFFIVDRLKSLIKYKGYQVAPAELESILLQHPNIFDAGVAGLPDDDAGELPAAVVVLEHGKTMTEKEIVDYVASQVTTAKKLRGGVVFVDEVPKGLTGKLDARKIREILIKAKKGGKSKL
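Biochemical qHTS of compounds, final roughly 60 µM downward over six points, against 10 nM purified firefly luciferase using Km concentrations of substrates (10 uM D-luciferin, 10 uM ATP) in Tris acetate pH 7.5 buffer; luminescence output.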
SMN2 splice up – qHTS Assay for Enhancers of SMN2 Splice Variant Expression. AID 1458, 2008. Potency, µM (series often up to 46.1 µM), for the others: top-dose activity change, positive = activation, actives largely listed as activators. HEK293 SMN2-luciferase splicing reporter, luminescence, 30-36 h. 210,000 tested, 2.8% active; also: % of control where 0% means no effect; nearly all actives have a fitted effect of over 55% in size
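HEK293 cells carry an SMN2 minigene-luciferase reporter in which exon 7 inclusion puts luciferase in frame. Cells were seeded at 2000 cells/well, attached for 10-12 hours, then exposed to compounds for 30-36 hours at 37C before ONE-Glo luminescence.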
NPC1 prom act – qHTS Assay for NPC1 Promoter Activators | Huh7 NPC1 promoter luciferase reporter, 24 h | Potency, µM (highest dose often 9.22 µM), without a hit: at the top dose activation, actives largely listed as activators | 320,000 tested, 2.4% active | AID 485313, 2010; also: % of control where 0% means no effect; nearly all actives have a fitted effect of over 60% in size
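Quantitative HTS used a cell-based reporter: Huh7 cells stably bearing the NPC1 promoter upstream of luciferase were treated with compounds for 24 h, and promoter activation was read as luminescence.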
KinaseGlo FLuc – Counterscreen for Luciferase (Kinase-Glo TM) Inhibition; Luciferin 4-monooxygenase (Photuris pensylvanica), Q27757; Kinase-Glo luciferase, ATP luminescence, 8 min; Potency, µM (doses to about 38.3 µM), for inactives: top-dose activity change, negative = inhibition, usual class: inhibitors; 200,000 tested, 0.28% active; AID 1379, 2008; also: % is scaled to controls: 0 for no effect and ±100 for the full control effect; nearly all actives have a fitted effect of over 60% in size
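Recombinant Kinase-Glo luciferase, 10 uM ATP (linear range), luciferin; imidazole pH 7.2 / KCl / MgCl2 / Tween / BSA buffer; 8 min RT; luminescence.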
* = called active by the depositor. Calls follow the shape of the dose curve; as a rule, active = well fitted curve in the direction sought with a large enough effect; inconclusive = small, poorly fitted or top-dose-only effect, or another doubt; inactive = no such curve, though single readings can be large; an effect the other way counts as inactive or inconclusive. Potency is read from the fitted curve at half-maximal effect.

CCOc1ccc(Cl)cc1CNCCCSc1nnnn1C was read as FLuc counter -2%.
`Clc1ccc(-c2nnc(-c3ccccc3)o2)c(Cl)c1` gave ELG1 genotoxic inconclusive, Rab9 promoter act 0.89µM*, FLuc counter 0.43µM*, SMN2 splice up 2.5µM*, NPC1 prom act 0.4µM* and KinaseGlo FLuc inconclusive.
`Cc1ccc(S(=O)(=O)c2nnn3c2nc(NCc2ccc4c(c2)OCO4)c2sccc23)cc1` gave FLuc counter -5%.
Screening O=C(O)CCCC(=O)Nc1ccc(OCc2nc3ccccc3s2)cc1 returned ELG1 genotoxic inconclusive, Rab9 promoter act 18%, FLuc counter 17µM*, SMN2 splice up -11%, NPC1 prom act 3% and KinaseGlo FLuc 1%.
For COC(=O)c1cccc(NC(=S)NCc2ccco2)c1 the results were ELG1 genotoxic 3%, Rab9 promoter act 0%, FLuc counter inconclusive, SMN2 splice up -6%, NPC1 prom act 4% and KinaseGlo FLuc 0%.
For COC(=O)c1cc(NC(=O)Nc2cc(OC)ccc2OC)cc(C(=O)OC)c1 the results were ELG1 genotoxic -11%, Rab9 promoter act -5%, FLuc counter -1%, SMN2 splice up -8%, NPC1 prom act 6% and KinaseGlo FLuc -4%.
For COc1ccc(C)cc1NC(=O)c1cc2c(s1)-c1ccccc1SC2 the results were FLuc counter -15% and SMN2 splice up -4%.
Oc1ccc(-c2nccc(-c3ccc(Cl)cc3)n2)cc1 was read as ELG1 genotoxic inconclusive, Rab9 promoter act 13%, FLuc counter 17µM*, SMN2 splice up 12%, NPC1 prom act 2% and KinaseGlo FLuc -3%.
`Cn1cccc1C(=O)C(=O)Nc1cccc(Cl)c1Cl` gave ELG1 genotoxic inconclusive, Rab9 promoter act 22%, FLuc counter 2.4µM*, SMN2 splice up 25µM*, NPC1 prom act 5% and KinaseGlo FLuc -18%.
O=C(CN1C(=O)COc2ccc(S(=O)(=O)N3CCCC3)cc21)NCCc1ccc(Cl)cc1 was read as FLuc counter 4%.
O=C(/C=C/Nc1ccc([N+](=O)[O-])cc1Br)c1cccc2ccccc12 was read as ELG1 genotoxic inconclusive, Rab9 promoter act 1.1µM*, FLuc counter 2.4µM*, SMN2 splice up 5.6µM*, NPC1 prom act 3.2µM* and KinaseGlo FLuc -17%.
`COc1cc(OC)c(N(C)C(=O)C2CCCN(c3ncnc4c3nc3n4CCCCC3)C2)cc1Cl` (stereo unspecified) gave FLuc counter -8%.
O=C(C1CCN(S(=O)(=O)Cc2ccccc2)CC1)N1CCN(c2ccc(F)cc2)CC1 was read as FLuc counter -1%.
`Cc1[nH]c(N=Nc2ccccc2)nc1N=Nc1ccccc1` gave ELG1 genotoxic 8%, Rab9 promoter act -4%, FLuc counter 6µM* and NPC1 prom act 0%.
`COc1ccccc1N1CCN(c2ccc(-c3nc(-c4ccccc4)no3)cc2[N+](=O)[O-])CC1` gave FLuc counter -1%.
CC(C)(C)c1ccc(NC(=O)C(=O)C2C(=O)Nc3ccccc32)cc1 (stereo unspecified) was read as ELG1 genotoxic 0%, Rab9 promoter act 21%, FLuc counter 12µM*, SMN2 splice up 2%, NPC1 prom act 15% and KinaseGlo FLuc 0%.
CCc1ccc(/C=C2/SC(=S)N(CCC(=O)NCCCN3CCOCC3)C2=O)cc1 was read as ELG1 genotoxic 13%, Rab9 promoter act -7%, FLuc counter 5.4µM* and NPC1 prom act 10%.
c1ccc(-c2nn[nH]n2)cc1 was read as ELG1 genotoxic 0%, Rab9 promoter act -1%, FLuc counter 4% and NPC1 prom act -2%.
Screening CCOC(=O)c1ccc(N2N=C(C)/C(=C/C=C/c3ccco3)C2=O)cc1 returned ELG1 genotoxic 18%, Rab9 promoter act -2%, FLuc counter inconclusive, SMN2 splice up 7%, NPC1 prom act -6% and KinaseGlo FLuc -11%.
Screening O=S1(=O)NC2c3ccccc3CC2O1 (stereo unspecified) returned ELG1 genotoxic -4%, Rab9 promoter act 0%, FLuc counter -9% and NPC1 prom act 1%.
CCCN1CCN(CCCNC(=O)c2ccc3c(c2)sc2nc(-c4ccc(OCC)cc4)cn23)CC1 was read as FLuc counter 11µM* and SMN2 splice up -94%.
Screening CC(O)CNc1nc2sc3c(c2c(=O)n1CCc1ccccc1)CCCCC3 (stereo unspecified) returned ELG1 genotoxic 3%, Rab9 promoter act 0%, FLuc counter inconclusive, SMN2 splice up 4%, NPC1 prom act -1% and KinaseGlo FLuc 2%.
Screening Cc1noc(NS(=O)(=O)c2ccc(NC(=O)c3oc4ccc(Cl)cc4c3C)cc2)c1C returned ELG1 genotoxic 16%, Rab9 promoter act 16%, FLuc counter 17µM* and NPC1 prom act -2%.
Cc1ccc(-c2noc(COc3ccccc3C)n2)cc1 was read as ELG1 genotoxic inconclusive, Rab9 promoter act 23%, FLuc counter 21µM*, SMN2 splice up 19%, NPC1 prom act 18% and KinaseGlo FLuc 2%.
Screening O=c1c(-c2ccc(O)cc2)coc2cc(O)ccc12 returned Rab9 promoter act 10µM*, SMN2 splice up 13µM*, NPC1 prom act 9.2µM* and KinaseGlo FLuc -7%.
`COc1ccc(NC(=O)c2ccc(NC(=O)CCS(=O)(=O)c3cccs3)cc2)cc1Cl` gave FLuc counter 5% and SMN2 splice up 16µM*.
`CC(C)C[C@@H](CSc1ccccc1)N1CCN(CC(C)C)CCC1=O` gave ELG1 genotoxic inconclusive, Rab9 promoter act inconclusive, FLuc counter 15µM* and NPC1 prom act inconclusive.
For Cc1ccc(SCc2nc3ccccc3[nH]2)cc1 the results were ELG1 genotoxic 12%, Rab9 promoter act inconclusive, FLuc counter 6µM*, SMN2 splice up inconclusive, NPC1 prom act 2.2µM* and KinaseGlo FLuc inconclusive.
For Cc1cc(C)cc(-n2ccnc2SCC(=O)Nc2cccc3ccccc23)c1 the results were FLuc counter -15%.
For Cc1ccc2nc(SCC(=O)N3CCCC3)[nH]c2c1 the results were ELG1 genotoxic 3.7µM*, Rab9 promoter act 1.4µM*, FLuc counter 6.7µM*, SMN2 splice up 11µM*, NPC1 prom act 2µM* and KinaseGlo FLuc -4%.
